Bioassay records (PubChem)
HTR5A inv ctr: HTR5A inverse agonism, opioid heterodimer counter-screen. P47898. HTR5A cell line, luminescence. inhibition, % at 9.3 µM. 0.083% of 340,000 active; in the data active means inhibition mostly above about 23%, no sharp cut-off; inactive means mostly below about 18%;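 further: 0% = cells with DMSO and 100% = no-cell wells with DMSO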
OPRM1-OPRD1 inv: inverse agonist of human OPRM1-OPRD1 heterodimerization | cell-based MOR-DOR heterodimer luminescence, inverse agonism | 0.21% of 340,000 active | inhibition, % at 9.3 µM | P35372+P41143; in the data active means inhibition above about 22%, passing the limit was not always enough;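 further: 0% = cells with DMSO and 100% = wells without cells with DMSO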
Target sequence (P35372 whole entry, looked up): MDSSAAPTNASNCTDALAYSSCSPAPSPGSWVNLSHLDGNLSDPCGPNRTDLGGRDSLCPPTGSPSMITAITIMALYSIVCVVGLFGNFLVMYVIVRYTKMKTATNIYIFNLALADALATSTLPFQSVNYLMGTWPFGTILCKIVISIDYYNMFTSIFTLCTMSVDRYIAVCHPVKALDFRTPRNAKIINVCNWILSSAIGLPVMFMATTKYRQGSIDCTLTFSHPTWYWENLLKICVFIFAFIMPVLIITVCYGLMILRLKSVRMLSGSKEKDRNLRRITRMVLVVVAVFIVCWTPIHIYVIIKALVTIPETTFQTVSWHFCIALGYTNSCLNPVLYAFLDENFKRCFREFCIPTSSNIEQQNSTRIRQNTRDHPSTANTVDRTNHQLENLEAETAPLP
Target sequence (P41143 whole entry, looked up): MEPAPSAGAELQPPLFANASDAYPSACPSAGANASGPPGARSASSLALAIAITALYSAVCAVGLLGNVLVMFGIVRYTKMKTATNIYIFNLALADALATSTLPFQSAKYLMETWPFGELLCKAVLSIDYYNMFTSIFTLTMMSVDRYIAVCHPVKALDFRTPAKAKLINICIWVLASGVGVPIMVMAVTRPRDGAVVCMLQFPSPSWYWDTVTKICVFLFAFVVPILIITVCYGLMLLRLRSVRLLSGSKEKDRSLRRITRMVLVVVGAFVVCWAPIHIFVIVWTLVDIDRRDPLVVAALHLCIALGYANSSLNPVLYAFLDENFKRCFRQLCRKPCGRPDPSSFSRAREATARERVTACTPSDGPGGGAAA
MOR-DOR ag: OPRM1-OPRD1 heterodimerization agonism | P35372+P41143 | 0.3% of 340,000 active | activation, % at 9.3 µM | AID 504326 | cells, luminescence; in the data active means activation above about 18%;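 further: 0% = vehicle-treated cells and 100% = reference agonist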
HTR5A ag: activates human HTR5A in OPRM1-OPRD1 agonist counter-screen. HTR5A agonist assay, luminescence, cell-based. activation, % at 9.3 µM. 0.61% of 340,000 active; in the data active means activation mostly above about 9.5%, no sharp cut-off; inactive means mostly below about 7.6%;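 further: 0% = cells with vehicle only and 100% = reference agonist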
* marks the source's active call; other numbers are inactive results; i = inactive. This is a sample that favours compounds with a hit; in the whole collection about 1.1% have one here.

SMILES	HTR5A inv ctr	OPRM1-OPRD1 inv	MOR-DOR ag	HTR5A ag
COC(=O)C1=C(O)/C(=C\c2ccc(CNC(=O)C(=O)Nc3ccc(C)cc3)o2)N=C1C	13	-1	0	-6
CCOc1ccc(-n2nnnc2SCC(=O)c2ccccc2)cc1	9	-6	1	13*
Cc1c(Cl)cccc1NC(=O)c1cccc(NC(=O)CCC(=O)O)c1	16	11	-3	12*
CCOC(=O)C(C)Oc1cccc2c(=O)n(CC(=O)Nc3ccc4c(c3)OCCO4)ccc12 (centres undefined)	4	4	-1	1
Cc1cc(-n2c(SCC(=O)Nc3ccc(F)c(F)c3)nc3n[nH]c(C)c3c2=N)ccc1Cl	-40	-34	6	9.8*
CCOC(=O)C1CCN(CC(O)COCc2ccc(Cl)cc2)CC1 (centres undefined)	-44	15	-3	12*
Cc1ccc(S(=O)(=O)c2nc(Nc3ccccc3)sc2Cl)cc1	1	-58	8	-1
COC(=O)[C@@H]1[C@@H](C#N)C2(c3ccccc3-c3ccccc32)N(c2ccc(Cl)cc2)N1C#N	-9	-52	10	8.7*
NS(=O)(=O)c1ccc(NC2=CC(=O)C(=O)c3ccccc32)cc1	-36	-39	8	9.6*
CC(C)CC(=O)Nc1cccc2c1C(=O)N(c1ccccc1)C2=O	11	1	0	-4
NC(CSC(c1ccccc1)(c1ccccc1)c1cccc2ccccc12)C(=O)O (centres undefined)	-21	-92	21*	5
C[C@H]1CN([C@@H](C)CO)C(=O)c2cccc(NC(=O)c3cnccn3)c2O[C@@H]1CN(C)C(=O)Nc1ccc2c(c1)OCO2	-18	10	-2	6
Cc1ccc(Cn2ccsc2=NC(=O)CCl)cc1	-46	-294	59*	92*
CC(=O)c1cccc(NC(=O)CCc2nc3sc4c(c3c(=O)[nH]2)CCCC4)c1	-15	8	-1	0
CC(C)(C)c1ccc(Oc2ccc(NC(=O)c3cccs3)cn2)cc1	-2	-30	6	13*
O=S(=O)(Nc1cccc(-c2nc3cccnc3s2)c1)c1ccc2c(c1)OCCO2	2	-12	2	13*
COc1ccc(CC(=O)OCC(=O)Nc2ccc(N3CCOCC3)cc2)cc1	6	12	-2	2
CC(Oc1ccccc1F)C(=O)Nc1ccc2ccccc2c1 (centres undefined)	-16	-5	1	11*
COc1cc(C#Cc2c(-c3cncn3C)n(C)c3ccc(-c4cnc(OC)nc4)cc23)cc(OC)c1	-44	-5	1	12*
CCOc1ccc(N(CC(=O)Nc2ccc(OC)cc2)C2=NC3CS(=O)(=O)CC3S2)cc1 (centres undefined)	-8	18	-3	1
Cc1cccc(NS(=O)(=O)c2cccc(C(=O)N3CCN(C/C=C/c4ccccc4)CC3)c2)c1	-18	1	0	6
Cc1cc(-c2nn(-c3ccccc3F)cc2CNCCc2cnc[nH]2)c(C)s1	-9	i	144*	-3
Cc1ccc(Cn2ccsc2=NC(=O)COC(=O)c2ccc(NC(=O)CC#N)cc2)cc1	-9	12	-3	1
O=C1C2C3CCC(C3)C2C(=O)N1c1ccc(OS(=O)(=O)c2ccccc2)cc1 (centres undefined)	-2	-13	3	13*
CC(=O)Nc1ccc(NC(=O)C(C)OC(=O)c2c(NC(C)=O)sc(C)c2C)cc1 (centres undefined)	5	10	-3	-5
SMILES	HTR5A inv ctr	OPRM1-OPRD1 inv	MOR-DOR ag	HTR5A ag
O=C(Cc1ccccc1F)Nc1ccc2c(c1)CCC2	-26	-3	0	9.6*
Cc1sc2nc(CN3CCN(c4ccc(O)cc4)CC3)[nH]c(=O)c2c1C	-39	5	-1	12*
CCn1nc(NC(=O)C(C)C)c2cc3cccc(C)c3nc21	-41	-18	4	11*
CCOC(=O)C1=CN(Cc2cccc(F)c2)S(=O)(=O)N(C)C1c1ccc2ccccc2c1 (centres undefined)	3	1	0	-1
Cc1c(CCOC(=O)C23CC4CC(CC(C)(C4)C2)C3)sc[n+]1CC(=O)c1ccccc1	-5	5	-1	2
COc1cc(OC)cc(C(=O)N[C@H](C(=O)OCC(=O)c2ccc(C)c([N+](=O)[O-])c2)C(C)C)c1	4	21	-5	-1
COc1cccc(C(=O)NNC(=O)c2ccc3ccccc3c2)c1	-2	17	-3	1
Cc1cc(C(C)(C)C)cc(C)c1Cn1c2[n+](c3ccc(C(F)(F)F)cc31)CCCCC2	-28	2	0	11*
Cc1ccc(N=C2NC(=O)CS2)cc1	9	7	-1	10
CCCC(C)C(=O)Nc1nnc(CCc2ccccc2)s1 (centres undefined)	-17	-23	5	5
COc1cccc(OCC(O)CNC(=O)c2oc3ccc(C)cc3c2C)c1 (centres undefined)	-8	-4	1	2
O=C1C=C(O)c2cccc(O)c2C1=O	3	-9	2	2
CCCc1nc(SCC(=O)NNC(=O)c2ccc(OC)cc2)c2ccccc2n1	2	13	-3	-1
O=C(OCC(=O)N1CCOCC1)c1cc2ccccc2oc1=O	-6	16	-4	-5
Cc1cc(NC(=O)c2ccc(COc3ccccc3Cl)o2)no1	-12	-15	3	9.7*
Cc1ccc(-n2c(C)nnc2SCC(=O)N(C)c2c(N)n(Cc3ccccc3)c(=O)[nH]c2=O)cc1	18	17	-4	-7
CC(Sc1ccccc1)C(=O)N1CCN(S(=O)(=O)c2ccccc2C(F)(F)F)CC1 (centres undefined)	2	9	-2	-2
Cc1cc(C)c(-c2c(O)c3c(n(C)c2=O)CC(C)(C)CC3=O)c(C)c1	6	4	-1	-2
O=C(CCn1cccc1)Nc1ccc(OC(F)(F)F)cc1	-28	-7	1	6
COc1ccc(NC(=O)c2cccs2)cn1	-10	11	-2	4
CN(C)C(CNC(=O)c1ccc(C2SCCS2)cc1)c1ccccc1 (centres undefined)	-27	-88	17	10
COc1cccc(NC(=O)CSc2nnc(-c3cccs3)n2C)c1	-37	17	-3	10*
NC(=O)c1c(NC(=O)CSc2nnc(Cc3ccccc3)n2Cc2ccco2)sc2c1CCC2	-11	-1	0	3
CCOc1cc(CNCc2cccnc2)cc(Br)c1OCC(N)=O	-37	0	0	10*
COc1ccc(CCC(=O)Nc2nc(C)c(C(=O)N(C)C)s2)cc1	-10	-30	6	-2
SMILES	HTR5A inv ctr	OPRM1-OPRD1 inv	MOR-DOR ag	HTR5A ag
Cc1ccc(S(=O)(=O)N2CCC(C(=O)OCC(=O)N3CC(C)CC(C)C3)CC2)cc1C (centres undefined)	-6	-1	0	2
Cc1ccc(NC(=O)/C=N/OCC(=O)NCc2ccccc2Cl)cc1	-40	10	-2	14*
COCCN(C(=O)COC(=O)COc1ccc(Cl)c(C)c1)c1c(N)n(Cc2ccccc2)c(=O)[nH]c1=O	-20	15	-3	2
O=C(c1cc[n+]([O-])cc1)N1CCCC(N2CCN(c3cccc(C(F)(F)F)c3)CC2)C1 (centres undefined)	18	11	-2	-8
CCCc1cc(=O)[nH]c(SCC(=O)N2CCC(C)CC2)n1	-4	6	-1	3
Cc1ccccc1C(=O)N[C@H](C(=O)OCC(=O)NC1CC1)C(C)C	24	5	-1	-10
O=S(=O)(c1ccc2c(c1)C(O)c1ccccc1CC2)C(F)(F)F (centres undefined)	-32	-39	7	13*
COc1cccc(/C=C/c2nc(C#N)c(NCC(C)C)o2)c1	-46	-9	2	12*
CC(C)(C)NC(=O)CSCc1c(Cl)cccc1Cl	12	6	-1	-1
